# Assay outcomes (PubChem)
# An excerpt weighted towards active compounds, which were near 20% of everything screened.
# Pf growth 96h: Primary qHTS for delayed death inhibitors of the malarial parasite plastid, 96 hour incubation; P. falciparum luciferase reporter growth, 96 h; Potency, µM (top dose mostly 28.7 µM), hits mostly inhibitors; 320,000 tested, 6.9% active
#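 Cell-based qHTS: luciferase-tagged P. falciparum in erythrocytes (2% hematocrit, 0.05% parasitemia final) incubated with compounds for 96 hours, 37 C, 5% CO2; luciferase detection reagent then added and luminescence measured.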
# CHX counter: Cycloheximide Counterscreen for Small Molecule Inhibitors of Shiga Toxin; AID 2314, 2010; 300,000 tested, 12% active; cell reporter, cycloheximide protein synthesis inhibition counterscreen; max response, %; in the data active means max response mostly above about 13%, no sharp cut-off; inactive means mostly below about 14%; further: read at 38.3 µM for the half of the compounds with a filed dose
# Shiga inhibitor: A qHTS for Small Molecule Inhibitors of Shiga Toxin; Vero cells, Shiga toxin protein synthesis inhibition reporter; inhibition, % at 38.7 µM; 290,000 tested, 9.2% active; AID 2315, 2010; in the data active means inhibition mostly above about 28%, no sharp cut-off; inactive means mostly below about 43%
# HCMV inh: qHTS Assay for inhibitors of the human cytomegalovirus (HCMV); HFF cells, HCMV-luciferase reporter, 72 h; stronger effect = lower value; activity change, negative = inhibition, % at 57.5 µM; 410,000 tested, 4.5% active; AID 1259415, 2018; in the data active means activity change below about -60%; inconclusive means no clear call, values can overlap the other calls; inactive means above about -39%
#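 Steps: HFFs plated, 16 h 37C; compounds added; HCMV-luciferase added to MOI 1 PFU/cell; 72 h 37C; OneGlo reagent, 5 min room temperature; luminescence read, normalized to controls.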
# Pf growth 48h: Primary qHTS for delayed death inhibitors of the malarial parasite plastid, 48 hour incubation | P. falciparum luciferase growth in erythrocytes, 48 h | Potency, µM (series often up to 28.7 µM), hits mostly inhibitors | 310,000 tested, 5.9% active | AID 504832, 2011
#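 Here the parasites carry a stable luciferase gene and grow inside erythrocytes in Albumax-based RPMI medium with compound for one erythrocytic cycle. Activity is scored as loss of luminescent signal.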
# A number is an active result; i = inactive; ? = inconclusive; nt = no result given; [ ] = another dose, or the depositor's remark. Unless noted, the call rests on the fitted dose curve; in most records, active means well fitted inhibition curve with a large enough effect; inconclusive means small, poorly fitted or top-dose-only effect, or another doubt; inactive means no such curve, though single readings can be large or run the other way.
SMILES,Pf growth 96h,CHX counter,Shiga inhibitor,HCMV inh,Pf growth 48h
N=C1CCC(=N)c2c1c(O)c1ccccc1c2O,?,13,i,nt,?
CC(C)(C)c1ccc(OCCC(=O)NCCc2ccc(S(N)(=O)=O)cc2)cc1,i,i,i,i,i
OCCC1CN(Cc2ccc(Oc3ncccn3)cc2)CCN1Cc1ccc(F)c(F)c1 (centres undefined),i,i,i,i,i
COc1ccc(C(=O)Nc2cccnc2Cl)cc1OC,i,i,i,-87,i
O=C(CN1CCN(c2ccccc2)CC1)Nc1ccccc1Sc1ccccc1,9.3µM,i,i,i,?
O=C(Nc1cccc2ncccc12)c1ccc(F)cc1,i,i,i,-64,i
COc1ccc(OCC(=O)C2CC2)c(C#N)c1,i,27,i,i,1.9µM
Cc1ccccc1-n1c(=S)[nH]c2nc3c(cc2c1=O)CCCC3,i,i,i,i,i
CCOc1ccc(-c2nn(CC(=O)NC3CCCC3)c3c2cnc2ccc(F)cc23)cc1,nt,nt,nt,i,nt
COc1ccc2c(c1)[C@@H](NC(=O)c1c(C)noc1C)[C@H](C)[C@@H](c1ccccc1)N2C(=O)NC(C)C,nt,nt,nt,i,nt
Cc1cc(C)nc(/N=C(\N)Nc2cccc(OCc3ccccc3)c2)n1,?,i,i,-73,?
COc1ccc(CNC(=O)C2CC(c3cccc([N+](=O)[O-])c3)=NO2)cc1 (centres undefined),i,36,38,i,i
O=C(CCC(=O)N1CCN(c2ccc(O)cc2)CC1)c1ccc(Br)cc1,9.28µM,i,i,nt,i
COc1ccc(-c2nnnn2-c2ccc(F)cc2F)cc1,i,i,i,i,i
CN(C)/C=N/S(=O)(=O)c1cccn1-c1ncc(C(F)(F)F)cc1Cl,i,i,i,i,i
Cc1ccccc1C(=O)Oc1ccc(Sc2ccc(O)cc2)cc1,nt,i,i,i,i
CCS/C(N)=N/N=C/c1cc(C)ccc1O,nt,53,i,i,i
N#C/C(=C\c1cccs1)C(=O)N1CCOCC1,i,i,i,i,i
Cc1ccnc(N2CCCC(C(=O)Nc3ccc(C)c(C)c3)C2)n1 (centres undefined),i,i,i,i,?
COc1ccccc1/C=C/C=N/n1c(-c2ccc(C)cc2)n[nH]c1=S,i,i,i,i,i
CC(=O)C(N=Nc1ccccc1)(Sc1nnc(-c2ccccc2)n1-c1ccccc1)C(C)=O,11.7µM,i,i,?,?
N#Cc1ccc(OCC(O)CS(=O)(=O)c2ccc(F)cc2)cc1 (centres undefined),i,i,i,?,i
COc1ccc(-c2cnnc(N/N=C/c3c(C)nn(-c4ccccc4)c3Cl)n2)cc1,?,i,i,i,i
Nc1nc(NCc2ccccc2)nc(Nc2cccc(F)c2)c1[N+](=O)[O-],i,i,i,i,i
Cc1ccc(C(=O)NCC(=O)NC2CCCC2)cc1,i,i,i,i,i
SMILES,Pf growth 96h,CHX counter,Shiga inhibitor,HCMV inh,Pf growth 48h
Cc1ccc(-c2noc(CCC(=O)NC3CCCc4ccccc43)n2)cc1 (centres undefined),1.7µM,i,i,i,i
COc1ccc(Cl)cc1C(Nc1cccnc1)c1ccc2cccnc2c1O (centres undefined),?,i,i,i,5.2µM
COc1ccc(NC(=O)COc2ccc(Br)cc2)c(OC)c1,?,13,30,i,i
Cn1ncc2c1ncn1nc(CCc3ccccc3)nc21,?,52,68,i,i
Clc1ccc(/C=C/c2nc3ccccc3[nH]2)cc1,i,i,i,?,i
Cc1cccc(/C(N)=N/OC(=O)c2cccs2)c1,i,71,106,i,i
O=C(Nc1ccc(Cl)cc1)c1cnn2c1NC(c1ccccc1)=CC2c1ccccc1 (centres undefined),nt,nt,nt,-102.2,nt
NNC(=O)c1ccc(CSc2nc3ccccc3s2)cc1,i,i,54.4,i,i
COc1ccc(-n2c(SCc3ccc([N+](=O)[O-])cc3)nnc2-c2ccccc2)cc1,?,i,i,i,?
OC(COCC1COc2ccccc2O1)CN1CCc2ccccc2C1 (centres undefined),i,i,i,i,i
O=C(Nc1ccc2nc3n(c(=O)c2c1)CCCC3)c1cncc(Br)c1,nt,nt,nt,-63,nt
CCOC(=O)c1cnn(-c2ccccc2)c1-n1cccc1C(=O)C(=O)Nc1ccccc1,i,21.3,43.1,i,i
Cc1onc(-c2ccccc2)c1C(=O)Nc1nc(-c2cc(F)ccc2F)cs1,i,i,i,i,nt
c1ccc(-c2csc(-c3cccnc3)n2)cc1,i,28,89,i,i
CCOc1cc(/C=C2\C(=O)N(CCc3ccc(OC)c(OC)c3)C(C)=C2C(=O)OC)ccc1O,?,i,i,i,12µM
COC(=O)c1c(N)sc(C(=O)N2CCOCC2)c1C,?,i,i,i,i
C=C(C)Cn1c(SCC(=O)Nc2cccc(Cl)c2)nc2sc3c(c2c1=O)CCCC3,nt,nt,nt,i,nt
O=C(Nc1cccc2ncccc12)c1ccc(Br)c([N+](=O)[O-])c1,i,i,i,-63,i
Cc1ccc2nc(-c3ccc(NC(=O)CN(c4ccccc4C)S(C)(=O)=O)cc3)sc2c1,i,60.5,94.7,i,i
O=C1c2ccccc2C(=O)N1CCCCN(C(=O)c1ccco1)c1ccc(Cl)cc1,i,i,i,i,?
CCCCCCc1cc2cc(-c3nnc(-c4ccccc4O)o3)c(=O)oc2cc1O,nt,i,i,-104,i
CCOc1ccc(C2C(C(=O)Nc3ccccc3)=C(C)Nc3nc(SCc4cccc(OC)c4)nn32)cc1 (centres undefined),nt,nt,nt,i,nt
Cn1nnnc1Sc1ncnc2scc(-c3cccc(F)c3)c12,?,nt,nt,?,4.7µM
COC(=O)c1c(NC(=O)CSc2ncn[nH]2)sc(C)c1C,i,nt,nt,nt,i
COc1ccc(C(=O)NC(=O)Nc2ncccc2C)cc1,i,40.4,88.0,i,nt
SMILES,Pf growth 96h,CHX counter,Shiga inhibitor,HCMV inh,Pf growth 48h
Cc1cc(C)c2oc(C(=O)Nc3c(C(=O)c4ccc(F)cc4)oc4ccccc34)cc(=O)c2c1,nt,nt,nt,i,nt
Cc1nonc1NC(=O)CSc1nnnn1-c1ccccc1,i,i,i,i,i
Cc1ccc(S(=O)(=O)N2CCN(C(=O)c3ccco3)CC2)c(C)c1,10.4µM,i,i,?,i
Cc1cc(=O)[nH]c(SCC(=O)Nc2nonc2C)n1,i,i,i,i,i
CC(=O)c1c(C)nc2ccccn12,i,i,i,i,i
Cc1[nH]n(-c2ccccc2)c(=O)c1N=Nc1c(O)cc(S(=O)(=O)N(C)C)c2ccccc12,4.15µM,nt,nt,-99.5,3.29µM
CC(=NNC(=S)N1CCCCC1)c1ccccn1,nt,nt,nt,-98,nt
O=S(=O)(c1ccc2ccccc2c1)N(CC1CO1)c1ccccc1 (centres undefined),i,i,i,?,i
CCCCOc1ccc(-c2cnc3ccccc3n2)cc1,?,45,60,i,i
O=C(c1ccc(COc2ccc(F)cc2)o1)n1cccn1,i,i,i,-103.8,i
CC(OC(=O)c1ccco1)C(=O)Nc1ccc(C(F)(F)F)cc1 (centres undefined),i,nt,nt,i,i
